Screening data: PubChem, National Center for Advancing Translational Sciences (NCATS)
Sampled rows, rich in hits. Any-hit rate of the full collection: about 7.5%.
HCMV antiviral: inhibitors of human cytomegalovirus. HFF cells, HCMV-luciferase reporter, 72 h; active compounds read low. activity change, negative = inhibition, % at 57.5 µM. hit rate 4.5% among 410,000; in the data active = activity change below about -60%; inconclusive = no clear call, values can overlap the other calls; inactive = above about -39%
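After 16 h attachment at 37C, HFF cells received test compound and HCMV-luciferase (1 PFU/cell); reporter luminescence read 72 h later, data normalized against buffer-only and known inhibitor Salinomycin.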
Vaccinia Venus: vaccinia inhibition (Venus reporter); Vaccinia virus Venus reporter expression, fluorescence; Potency, µM (doses to about 36.5 µM), inactives show top-dose activity change, negative = inhibition, usual class: inhibitors; hit rate 0.46% among 330,000; AID 720580; calls by dose curve; tested in A549 cells; note: potency is the fitted concentration of half-maximal effect; nearly all actives have a fitted effect of over 30% in size
Vaccinia mCherry: inhibitors of vaccinia virus infection (mCherry reporter signal); Potency, µM (titrated, usually from 36.5 µM), for inactives: at the highest dose activity change, negative = inhibition, usual class: inhibitors; Vaccinia virus mCherry reporter infection, fluorescence; hit rate 0.63% among 310,000; calls by dose curve; tested in A549 cells; note: potency is the fitted concentration of half-maximal effect; nearly all actives have a fitted effect of over 35% in size
HCV inh: blocks hepatitis C virus. Huh7.5.1 HCVcc-Cre infection, luciferase reporter, 44 h. Potency, µM (titrated, usually from 41.8 µM), for inactives: at the highest dose activity change, negative = inhibition, most hits filed as inhibitors. hit rate 3.4% among 340,000; note: potency is the fitted concentration of half-maximal effect
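Infectious HCV cell culture screen: compound-treated cells (1,000/well, pre-plated 4 h) are infected with HCVcc-Cre at roughly 0.5 moi and grown 44 h. Infection is quantified by luciferase signal after 15 min substrate incubation at room temperature.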
FMDV antiviral: blocks foot and mouth disease virus. Potency, µM (top dose mostly 57.9 µM), for inactives: at the top dose activity change, negative = inhibition, usual class: inhibitors. FMDV antiviral cell-based qHTS. AID 1159524. hit rate 1.2% among 410,000; calls by dose curve; tested in HEK293T cells; note: read-out not given here; potency is the fitted concentration of half-maximal effect; nearly all actives have a fitted effect of over 45% in size
Giardia FBPA inh: blocks Giardia fructose-bisphosphate aldolase activity | purified Giardia FBPA | Potency, µM (titrated, usually from 59.6 µM), for the others: top-dose activity, negative = inhibition, usual class: inhibitors | AID 2451 | hit rate 0.71% among 290,000 | A8B2U2; note: potency is the fitted concentration of half-maximal effect; nearly all actives have a fitted effect of over 55% in size
Target sequence (A8B2U2 whole entry, looked up): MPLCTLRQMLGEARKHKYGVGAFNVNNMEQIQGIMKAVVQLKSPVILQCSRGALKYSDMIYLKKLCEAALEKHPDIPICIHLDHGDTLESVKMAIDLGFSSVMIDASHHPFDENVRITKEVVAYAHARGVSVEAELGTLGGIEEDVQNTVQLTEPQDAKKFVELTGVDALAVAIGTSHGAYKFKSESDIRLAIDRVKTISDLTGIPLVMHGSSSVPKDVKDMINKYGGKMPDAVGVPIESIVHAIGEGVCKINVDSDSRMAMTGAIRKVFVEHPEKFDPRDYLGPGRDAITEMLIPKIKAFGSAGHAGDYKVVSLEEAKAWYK
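Giardia FBPA (40 nM reagent) was preincubated 10 min at RT with compound (up to 57.5 uM final), then substrate plus GAPDH/TPI/NAD/arsenate coupling system with diaphorase/resazurin was added; resorufin fluorescence (525/598 nm) was read after 20 min.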
The depositor's hits bear a star; i = inactive; ? = inconclusive; / = no result shown; [ ] = another dose, or the depositor's remark. Unless noted, calls come from the whole dose curve; as a rule, active = well fitted curve in the direction sought with a large enough effect; inconclusive = small, poorly fitted or top-dose-only effect, or another doubt; inactive = no such curve, though single readings can be large; an effect the other way counts as inactive or inconclusive. % is set by controls: 0 for no effect and ±100 for the full control effect.

SMILES	HCMV antiviral	Vaccinia Venus	Vaccinia mCherry	HCV inh	FMDV antiviral	Giardia FBPA inh
CN(Cc1ccccc1)C(=O)c1ccc(NC(=O)Cc2ccc(NC(=O)C3CCCN(C(=O)C4CCC4)C3)cc2)cc1 (centres undefined)	-15	-22%	-16%	?	?	/
CC(=O)Nc1ccccc1-c1nc(CNC(=O)c2ccc(-n3cccn3)cc2)c(C)o1	/	1%	-13%	/	9%	/
Cc1ccc(C(C(=O)NCc2ccccc2)N(Cc2cccs2)C(=O)c2ccc3c(c2)OCCO3)cc1 (centres undefined)	-69*	/	/	?	-13%	-2%
Cc1ccccc1CNC(=O)c1ccc(-n2c(C)cc3c2CCCC3)cc1	-35	-19%	i	/	1%	/
C(=N\Nc1nc2ccccc2[nH]1)/c1ccc2ncccc2c1	-22	0.89µM*	1.6µM*	?	30%	0%
COc1cccc(NC(=O)CSc2nc3ccc(NC(=O)c4ccco4)cc3s2)c1	-35	-3%	-9%	/	40µM*	/
CCOC(=O)c1[nH]c(C)c(C(=O)N2CCCC(Nc3ccc(C)c(C)c3)C2)c1C (centres undefined)	-27	/	/	-4%	4%	-6%
C=CCC[C@H](Cc1ccc(F)cc1)C(=O)OC[C@H](C)NC(=O)[C@H](CC=C)CC(=O)NCCO	-69*	-16%	-3%	5%	-14%	/
COc1cc(CC2C(=O)OCC2C(=O)c2ccc3c(c2)OCO3)cc(OC)c1OC (centres undefined)	24	-3%	i	25%	-14%	/
CCC(C)NC(=O)C1CCN(C(=O)c2cc3sccc3n2Cc2ccc(Cl)cc2)CC1 (centres undefined)	/	?	-30%	/	14µM*	/
Nc1ccc2c(c1)C(=O)C(=O)c1ccccc1-2	-98*	3.5µM*	/	2.5µM*	5.6µM*	?
CCc1c(C)[nH]n(-c2nc(-c3ccccc3)cs2)c1=O	-26	-8%	-18%	-23%	30%	-17%
CCCCCN1C(C(=O)c2ccccc2)=C(OC(=O)CC)c2ccccc2S1(=O)=O	-104*	?	?	/	-1%	/
O=C(CN1C(=O)COc2ccc(S(=O)(=O)N3CCCC3)cc21)N1CCN(c2ccccc2)CC1	-4	-8%	-10%	/	-16%	/
CCOC(=O)C1=CCN(S(=O)(=O)c2ccc(F)cc2)C1c1ccc(Cl)c(Cl)c1 (centres undefined)	?	13µM*	7.9µM*	/	-25%	/
CC1=NNC(=O)/C1=C\c1cn(-c2ccccc2)nc1-c1ccc(Cl)cc1	-102*	8.9µM*	10µM*	?	10µM*	-6%
Cc1ccc2c(=O)cc(C(=O)Nc3nnc(CC(C)C)s3)oc2c1C	9	4%	-10%	/	-23%	/
CC(=O)N1CCc2c(sc3c2c(=O)n(-c2cc(Cl)ccc2C)c(=O)n3C)C1	1	-8%	-5%	/	-5%	/
O=C(Nc1ccc(OC(F)(F)F)cc1)N1CCc2nc(NCc3cccc(Oc4ccccc4)c3)ncc2C1	-92*	-15%	-5%	/	-30%	/
Cc1ccc(-c2cc(C(F)F)n3ncc(C(=O)Nc4c(C)nn(Cc5ccccc5Cl)c4C)c3n2)cc1	-95*	-24%	?	?	?	-3%
COc1ccccc1C(=O)c1cc2ccc(O)cc2oc1=O	-62*	-17%	-18%	30%	7%	1%
CC1(C(=O)Nc2ccc3c(c2)OCCO3)CCN1C(=O)C1(c2ccc(Cl)cc2)CCC1 (centres undefined)	?	-2%	12%	/	?	/
CC(=O)c1cccc(S(=O)(=O)N2CCN(c3nc4cc(C)cc(C)c4cc3C#N)CC2)c1	4	-16%	?	13µM*	-22%	0%
c1ccc2c(c1)c1ccccc1n1c(-c3ccc4c(c3)OCO4)nnc21	14	3%	1%	?	25µM*	2%
COc1cccc(-c2nc(N3CCNCC3)c3ccccc3n2)c1	/	-19%	-17%	/	9%	-6%
SMILES	HCMV antiviral	Vaccinia Venus	Vaccinia mCherry	HCV inh	FMDV antiviral	Giardia FBPA inh
COC(=O)[C@@H]1[C@@H](CO)[C@@H]2Cn3c(ccc(Br)c3=O)[C@@H]2N1C	0	/	/	/	/	/
Cc1ccc(CNC(=O)CCc2c(C)nc3c(-c4ccc(F)cc4)c(C)nn3c2C)cc1	2	4%	1%	/	3%	/
O=C(N/N=C/c1cccc2ccccc12)C(=O)N1CCCC1	-71*	-7%	i	-22%	31%	-7%
COc1ccc(-c2coc3cc(O)ccc3c2=O)c(O)c1O	/	-6%	i	/	31%	18µM*
O=C(CCN1C(=O)/C(=C/c2cccs2)SC1=S)Nc1ccccn1	-26	/	/	-11%	-20%	6%
CC(C)Sc1nc2c(c(=O)n(C)c(=O)n2C)n1Cc1ccc(Cl)cc1	-35	-6%	/	10µM*	?	16%
CCOc1ccc2[nH]c3c(NCCc4ccc(OC)c(OC)c4)ncnc3c2c1	-66*	-7%	?	13µM*	-20%	-12%
O=C(O)c1cc(Oc2ccc([N+](=O)[O-])cc2)cc(Oc2ccc([N+](=O)[O-])cc2)c1	/	/	/	/	0%	20%
Oc1cccc(/C=C/c2ccc3cccc(O)c3n2)c1	45	-23%	?	?	-51%	?
COc1ccc(-n2nc3cc(N)c(Br)cc3n2)cc1	230	-29%	?	?	51%	1%
COCCN(C(=O)Cc1cccs1)C(C(=O)NCc1ccc(OC)cc1)c1ccc(OC)cc1 (centres undefined)	25	0%	-10%	7%	/	-1%
O=C1Nc2cccnc2N(C(=O)CCl)c2ccccc21	?	?	?	16µM*	?	-1%
COc1ccc(-c2[nH]c3ccccc3c2SCCNC(=O)c2ccccc2)cc1	-28	-18%	-13%	13µM*	0%	-5%
COc1cc(/C=N/NC(=O)c2cc(-c3ccccc3)nc3ccccc23)ccc1O	-67*	-6%	-24%	-9%	2%	-1%
CCN(CC)c1ccc(/C=N/NC(=S)NCc2ccccc2)c(O)c1	-63*	?	?	-28%	-34%	-19%
CC1CCN(S(=O)(=O)c2cc(C(=O)NCc3ccc(N(C)C)cc3)n(C)c2)CC1	5	-6%	-9%	/	-9%	/
